From PubChem BioAssay AID1259418 (Broad Institute, 2018)
The whole screen tested about 3,400 compounds, of which about 840 (25%) were called active. About 11% were inconclusive and are not listed. Not all results are given here. Measured potencies and affinities stand elsewhere. A number with no mark means an inactive call.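 Rule for the calls: active = fitted half-maximal concentration of signal decrease at or below twice the sample's top tested concentration; inconclusive = flat curve between -70 and -30 percent, or poor fit; inactive = flat within 30 percent, signal rise, or potency above limit.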

Assay: T. gondii growth inhibition with IFN-gamma, dose response, cell-based, ME49Luc, HeLa, luciferase, 72 h (AID 1259418)
Settings: T. gondii ME49Luc in IFN-y HeLa, stronger effect = lower value, -100% = high-dose IFN-γ control wells; at 19.5 µM unless noted

SMILES | max activity
Cc1nc(OCC(=O)Nc2ccc(C(C)C)cc2)c2ccccc2n1 | 15.7% [at 1.35 µM]
CC(C)CCNC(=O)CC1Nc2c3ccccc3nc(=S)n2C1=O (configuration not stated) | 41.3%
CCOc1ccccc1NC(=O)CN1CCC2(CC1)N=C(c1cccc(Cl)c1)C(=O)N2 | 5.75%
COc1ccccc1-c1nc(Cn2nnc(-c3nc(-c4cccc(F)c4)no3)c2C)c(C)o1 | -3.46% [at 1.35 µM]
Cc1ccc(-c2nc(Cn3nnc(-c4nc(-c5cccc(C)c5)no4)c3C)c(C)o2)cc1 | -13% [at 5 µM]
Cc1ccccc1-c1ccc(C2[C@@H]3CN(C(=O)C4CCOCC4)C[C@H]2N3)cc1 (some centres not stated) | 20.5%
O=C(NC1CCCCC1)N1C[C@@H]2N[C@H](C1)C2c1ccc(-c2ccc(F)cc2)cc1 (some centres not stated) | 23.1% [at 10 µM]
CCCNC(=O)N1CCc2nc(-c3ccc(OC)cc3)sc2C1 | 12.7% [at 10 µM]
Cc1ccc(NC(=O)COc2nc(C)nc3ccccc23)c(C)c1 | 13.8% [at 0.68 µM]
COc1ccc(-c2nc(Nc3ccc(F)c(Cl)c3)c3ccccc3n2)cc1 | 19.7%
CO[C@H]1CCN(c2ccc(C)nn2)[C@H]1Cc1cnn(C)c1 | -9.84% [at 1.2 µM]
Cc1nc(-c2ccc(F)cc2)sc1-c1ccc(SCc2ccccc2Cl)nn1 | 10% [at 0.16 µM]
Cc1ccc(-c2nc(Cn3nnc(-c4nc(-c5ccccc5Cl)no4)c3C)c(C)o2)cc1 | -11.4% [at 2.6 µM]
CC(CCc1ccccc1)Nc1nc(-c2ccc(Cl)cc2)nc2ccccc12 (configuration not stated) | -14.3% [at 5 µM]
COc1ccc(-c2nc(N3CCN(c4cccc(C)c4C)CC3)c3ccccc3n2)cc1 | 17%
Cc1ccc(-c2nc3c(s2)CN(C(=O)NCc2ccccc2)CC3)cc1 | -24.6% [at 0.35 µM]
CCCNC(=O)N1CCc2nc(-c3ccc(C)cc3)sc2C1 | -30.1% [at 0.16 µM]
O=C(Nc1ccc(-c2nc(-c3ccccc3)co2)cc1)c1ccccc1F | -7.4% [at 10 µM]
COCCN1C(=O)CCC12CCC(NC(=O)c1cc(C)on1)CC2 (configuration not stated) | 12.8%
Cc1cc(C)cc(S(=O)(=O)N2CCC3(CC2)NCCN=C3NC2CCCC2)c1 | 8.57% [at 0.35 µM]
Cc1cc(C)c(S(=O)(=O)N2CCC3(CC2)NCCN=C3NC2CCCC2)cc1C | -17.7%
Cc1ccc(S(=O)(=O)N2CCC3(CC2)NCCN=C3NC2CCCC2)cc1C | 15.2% [at 1.35 µM]
CCOc1ccc(-c2ccc(OCCNC(=O)c3sc(-c4ccccc4)nc3C)nn2)cc1 | 10.6%
O=C(CCn1cnc2cc(-c3noc(Cc4c[nH]c5ccccc45)n3)ccc21)N1CCCC1 | 27.3%

SMILES | max activity
CCCC(=O)Nc1ccc(-c2nc(-c3ccc(C)cc3C)co2)cc1 | -18.1% [at 1.35 µM]
O=C(COc1ccc(F)cc1)Nc1ccc2c(c1)CCC(=O)N2 | -4.48% [at 1.35 µM]
Cc1cccc(C(=O)Nc2ccc(-c3nc(-c4ccccc4)co3)cc2)c1 | 70.1%
COc1ccc(-c2nc(Cn3nnc(-c4nc(-c5ccc(SC)cc5)no4)c3C)c(C)o2)cc1 | -6.45% [at 5 µM]
O=S(=O)(c1ccccc1F)N1CC[C@H]2[C@H](CO)Nc3ccc(C4=CCCCC4)cc3[C@H]21 | 39.3% [at 10 µM]
COc1ccccc1S(=O)(=O)N1CC[C@H]2[C@H](CO)Nc3ccc(-c4ccc(C#N)cc4)cc3[C@H]21 | 23% [at 21 µM]
Cc1cccc(S(=O)(=O)N2CC[C@@H]3[C@H](CO)Nc4ccc(-c5ccccc5F)cc4[C@@H]32)c1 | 25.7% [at 10 µM]
O=S(=O)(c1ccccc1F)N1CC[C@@H]2[C@H](CO)Nc3ccc(C4=CCCCC4)cc3[C@@H]21 | 7.48% [at 10 µM]
O=S(=O)(c1ccccc1F)N1CC[C@@H]2[C@@H](CO)Nc3ccc(C4=CCCCC4)cc3[C@@H]21 | 37.4% [at 10 µM]
CC(=O)NCC(=O)N1CCC2(CC1)CC(c1ccccc1)C(=O)N2 (configuration not stated) | 28.8%
COc1ccc(NC(=O)Nc2ccc(-c3nc(-c4cc(C)ccc4C)co3)cc2)c(OC)c1 | 9.16% [at 5 µM]
CS(=O)(=O)NCc1cnc2n1CCN(Cc1cccs1)CC2 | 48.8%
CCN1C(=O)CCc2cc(NC(=O)Cc3ccccc3Cl)ccc21 | -5.27% [at 0.16 µM]
COc1ccc(-c2nc(NCCC3=CCCCC3)c3ccccc3n2)cc1 | -27.2% [at 1.35 µM]
CN1[C@@H]2Cn3c(ccc(/C=C/c4ccccc4)c3=O)[C@H]1[C@@H](C(=O)NC1Cc3ccccc3C1)[C@@H]2CO | 15.2% [at 5 µM]
Cc1ccc2c(c1C)-n1cccc1C1(CCN(C(=O)c3ccco3)CC1)N2 | 10.9% [at 0.16 µM]
Cc1ccc(-c2nc(CSc3nc4c(c(=O)[nH]3)CN(Cc3ccc(F)cc3)CC4)c(C)o2)cc1 | 26% [at 0.16 µM]
Cc1oc(-c2ccccc2)nc1CSc1nc2c(c(=O)[nH]1)CN(Cc1ccc(Cl)cc1)CC2 | 14.5% [at 0.16 µM]
COc1ccc(CN2CCc3nc(SCc4nc(-c5ccc(C)cc5)oc4C)[nH]c(=O)c3C2)cc1 | 16.3%
Cc1ccc(-c2nc(CSc3nc4c(c(=O)[nH]3)CN(Cc3ccccc3)CC4)c(C)o2)cc1 | -18% [at 0.68 µM]
Cc1nc(-c2ccc(F)cc2)sc1-c1ccc(SCCN2CCOCC2)nn1 | 231%
O=C(Nc1ccc(F)cc1)Nc1ccc(-c2nc(-c3cccc(Br)c3)co2)cc1 | 4.84% [at 10 µM]
COc1ccc(-c2nc(N3CCCC(C)C3)c3ccccc3n2)cc1 (configuration not stated) | 20.4% [at 1.35 µM]
O=C(CCC1N=C2c3ccccc3N=C(SCc3cc(=O)n4ccccc4n3)N2C1=O)NCc1ccc2c(c1)OCO2 (configuration not stated) | 14.1% [at 0.35 µM]

SMILES | max activity
Cc1ccc(CSC2=Nc3ccccc3C3=NC(CC(=O)NCc4cccs4)C(=O)N23)c(C)c1 (configuration not stated) | 21.5% [at 0.68 µM]
O=C(CC1N=C2c3ccccc3N=C(SCc3cc(=O)n4cc(Cl)ccc4n3)N2C1=O)NCc1cccs1 (configuration not stated) | 41.3% [at 0.35 µM]
CCOC(=O)CSC1=Nc2ccccc2C2=NC(CCC(=O)NCc3cccs3)C(=O)N12 (configuration not stated) | 13.6% [at 10 µM]
COc1ccccc1CNC(=O)CC1N=C2c3ccccc3N=C(SCc3ccc(F)cc3)N2C1=O (configuration not stated) | 11.2% [at 10 µM]
O=C(CCC1N=C2c3ccccc3N=C(SCc3cc(=O)n4ccccc4n3)N2C1=O)NCc1cccs1 (configuration not stated) | 13.4% [at 0.16 µM]
Cc1c(Cl)cccc1NC(=O)CN1CCC2(CC1)N=C(c1ccc(F)cc1)C(=O)N2 | -21.7% [at 1.35 µM]
Cc1ccc(CC(=O)Nc2ccc(-c3nc(-c4ccc(C)cc4)co3)cc2)cc1 | 19.1% [at 10 µM]
Cc1oc(-c2ccccc2)nc1Cn1nnc(-c2nc(-c3ccc(Cl)c(F)c3)no2)c1C | 7.02%
Cc1cccc(C2=NC3(CCN(CC(=O)Nc4ccc(C)c(F)c4)CC3)NC2=O)c1 | -23%
N#Cc1c(N2C[C@@H]3NCCO[C@H]3C2)c(F)cc2c(=O)c(C(=O)O)cn(C3CC3)c12 | 13.7%
COC(=O)Cn1cc(CN2CCCC2c2cc(C(C)C)on2)c2cc(OC)ccc21 (configuration not stated) | 14.7%
COc1ccc2c(c1)NC1(CCN(C(=O)Cc3ccc(C)cc3)CC1)c1cccn1-2 | 5.57% [at 0.35 µM]
CCCCc1ccc(Nc2ncnc3c2cnn3-c2ccc(Cl)cc2)cc1 | -18.1% [at 5 µM]
Cc1cccc(-c2nc(CN3CCc4c(sc5c4CCCC5)C3c3ccccc3)c(C)o2)c1 (configuration not stated) | 18.5%
O=C(CCC1N=C2c3ccccc3N=C(SCc3ccccc3F)N2C1=O)NCc1ccc2c(c1)OCO2 (configuration not stated) | 17.7% [at 0.16 µM]
O=C(CCC1N=C2c3ccccc3N=C(SCc3ccc(Cl)cc3)N2C1=O)NCc1ccc2c(c1)OCO2 (configuration not stated) | -24.4% [at 0.35 µM]
O=C(CC1N=C2c3ccccc3N=C(SCc3ccc(Cl)cc3)N2C1=O)NC1CCCCC1 (configuration not stated) | -16.8% [at 0.35 µM]
Cc1ccc(CSC2=Nc3ccccc3C3=NC(CC(=O)NCc4cccs4)C(=O)N23)cc1 (configuration not stated) | 21.6% [at 2.6 µM]
O=C(CCC1N=C2c3ccccc3N=C(SCc3ccc(F)cc3)N2C1=O)NCc1cccs1 (configuration not stated) | 11.9% [at 1.35 µM]
Cc1ccc2c(c1)cc(S(=O)(=O)c1ccccc1)c(=O)n2CC(=O)NC1CCCC1 | -10.6% [at 0.35 µM]
COc1ccc(CNC(=O)Nc2ccc(-c3nc(-c4ccccc4)co3)cc2)cc1 | 134%
O=C(Cc1ccccc1)N1CCC2(CC1)Nc1cc(F)ccc1-n1cccc12 | 8.98% [at 0.68 µM]
COc1ccccc1CNC(=O)CCC1N=C2c3ccccc3N=C(SCC#N)N2C1=O (configuration not stated) | 14.4% [at 1.35 µM]
C=CCNc1ncnc2c1cnn2-c1ccc(Cl)cc1 | 134% [at 0.35 µM]
